# ELG1 genotoxic – qHTS screen for small molecules that induce genotoxicity in human embryonic kidney (HEK293T) cells expressing luciferase-tagged ELG1. AID 504466, 2011. HEK293T ELG1-luciferase reporter, luminescence, 16 h. 330,000 compounds, 1.3% hits. Potency, µM (series often up to 46 µM), for inactives: at the highest dose activity change, positive = activation, most hits filed as activators; also: % of control where 0% means no effect; nearly all actives have a fitted effect of over 60% in size
#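 After overnight (16 hr) compound treatment at 37 °C, ELG1-luciferase HEK293T cells were lysed with ONE-Glo; luminescence quantified 30 min later at room temperature.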
# FLuc modulator – qHTS profiling assay for firefly luciferase inhibitor/activator using purifed enzyme and Km concentrations of substrates (counterscreen for miR-21 project) | Potency, µM (series often up to 57.5 µM), for inactives: top-dose activity change, negative = inhibition, usual class: inhibitors | purified FLuc, Km substrates, luminescence inhibition | Luciferin 4-monooxygenase (Photinus pyralis), P08659 | 360,000 compounds, 6.9% hits;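 also: plate controls were vehicle for no effect and reference inhibitor for full effect; nearly all actives have a fitted effect of over 55% in size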
# Target sequence (P08659 whole entry, looked up): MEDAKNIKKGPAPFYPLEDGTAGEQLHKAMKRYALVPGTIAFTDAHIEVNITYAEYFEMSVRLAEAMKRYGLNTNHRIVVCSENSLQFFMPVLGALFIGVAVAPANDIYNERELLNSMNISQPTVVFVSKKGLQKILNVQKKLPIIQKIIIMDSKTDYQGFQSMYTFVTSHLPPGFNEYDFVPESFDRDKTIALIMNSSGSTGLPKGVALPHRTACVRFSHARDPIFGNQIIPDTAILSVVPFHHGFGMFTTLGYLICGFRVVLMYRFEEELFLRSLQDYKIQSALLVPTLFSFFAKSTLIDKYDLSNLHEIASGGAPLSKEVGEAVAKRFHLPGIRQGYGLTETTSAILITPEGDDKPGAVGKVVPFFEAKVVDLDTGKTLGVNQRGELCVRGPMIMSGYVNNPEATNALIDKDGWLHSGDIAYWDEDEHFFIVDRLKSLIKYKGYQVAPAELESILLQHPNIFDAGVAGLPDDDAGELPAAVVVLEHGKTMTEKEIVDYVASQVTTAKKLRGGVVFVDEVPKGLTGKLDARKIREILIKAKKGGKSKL
#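 Purified P. pyralis luciferase (10nM final) with 10uM D-luciferin and 10uM ATP (Km levels) in 50mM Tris acetate pH 7.5, 10mM Mg acetate, 0.01% Tween-20, 0.05% BSA; qHTS 6-point titration, ~60 µM downward; luminescence read.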
# NPC1 promoter act – qHTS Assay for NPC1 Promoter Activators; Huh7 NPC1 promoter luciferase reporter, 24 h; Potency, µM (doses to about 9.22 µM), inactives show at the highest dose activation, most hits filed as activators; 320,000 compounds, 2.4% hits; also: % of control where 0% means no effect; nearly all actives have a fitted effect of over 60% in size
#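 Stable NPC1-promoter luciferase Huh7 line; cpd (DMSO) 24 h, 37 °C, 5% CO2; Amplite luciferase reagent 10 min RT; luminescence readout. qHTS format.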
# ELG1 DNA repair – qHTS screen for small molecules that inhibit ELG1-dependent DNA repair in human embryonic kidney (HEK293T) cells expressing luciferase-tagged ELG1 | HEK293T ELG1-luciferase reporter, luminescence, 16 h; DNA damage induced by 5-fluorouridine | Potency, µM (series often up to 46.1 µM), for the others: at the highest dose activity change, negative = inhibition, hits mostly inhibitors | 330,000 compounds, 2.3% hits | AID 504467, 2011; also: % is scaled to controls: 0 for no effect and ±100 for the full control effect; nearly all actives have a fitted effect of over 55% in size
#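 DMSO vehicle served as the neutral condition. Each well held 2,000 cells given 5-fluorouridine plus compound; after 16 hr at 37 °C/5% CO2, ONE-Glo was added and luciferase measured 30 min later.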
# Rab9 prom act – qHTS Assay for Rab9 Promoter Activators. Huh7 Rab9 promoter-luciferase reporter, luminescence, 24 h. Potency, µM (doses to about 9.22 µM), for the others: at the top dose activation, negative = inhibition, usual class: activators. 320,000 compounds, 2.8% hits. AID 485297, 2010; also: % of control where 0% means no effect; nearly all actives have a fitted effect of over 60% in size
#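 Quantitative HTS format; Huh7 Rab9-luciferase reporter cells (1500/well) receive compound 2 h post-plating, incubate 24 h at 37 °C, then get luciferase reagent for 10 min before luminescence reading.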
# SMN2 splice up – qHTS Assay for Enhancers of SMN2 Splice Variant Expression. 210,000 compounds, 2.8% hits. HEK293 SMN2-luciferase splicing reporter, luminescence, 30-36 h. Potency, µM (titrated, usually from 46.1 µM), inactives show at the highest dose activity change, positive = activation, most hits filed as activators; also: % of control where 0% means no effect; nearly all actives have a fitted effect of over 55% in size
#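 HEK293 cells carry an SMN2 minigene-luciferase reporter in which exon 7 inclusion puts luciferase in frame. Cells were seeded at 2000 cells/well, attached for 10-12 hours, then exposed to compounds for 30-36 hours at 37C before ONE-Glo luminescence.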
# * hit, by the source's call; ? = inconclusive; nt = no result shown; [ ] = dose if it differs, or a comment. Shown are actives, neighbours in structure and some others; about 9.3% of the full set was active somewhere. Calls follow the shape of the dose curve; as a rule, active = well fitted curve in the direction sought with a large enough effect; inconclusive = small, poorly fitted or top-dose-only effect, or another doubt; inactive = no such curve, though single readings can be large; an effect the other way counts as inactive or inconclusive. Potency is read from the fitted curve at half-maximal effect.
SMILES,ELG1 genotoxic,FLuc modulator,NPC1 promoter act,ELG1 DNA repair,Rab9 prom act,SMN2 splice up
COc1ccccc1OCCn1c(C)c(C=O)c2ccccc21,-6%,-3%,-7%,12µM*,-9%,nt
FC(F)(F)c1cnc(-c2cnc(-c3ccccn3)nc2)c(Cl)c1,2%,11µM*,?,?,0.71µM*,11µM*
CCC(=O)Nc1cc(-c2cc3ccccc3oc2=O)ccc1OC,?,-3%,?,?,0.79µM*,1.1µM*
CCCCn1c(N)c(N(CCOC)C(=O)c2ccc(N(C)S(=O)(=O)c3ccc(C)cc3)cc2)c(=O)[nH]c1=O,2%,2%,-1%,0%,-1%,nt
CCc1nnc(NC(=O)CCC(=O)N2CCCC(O)C2)s1 (configuration not stated),5%,1%,-5%,6%,0%,nt
O=C(COc1ccccc1)Nc1nnc(-c2ccc3c(c2)CCCC3)o1,18µM*,?,?,?,?,?
CC(=O)NC12CC3CC(C1)CC(C(=O)OCC(=O)Nc1ncc(Cl)c(C)c1Cl)(C3)C2,-1%,2%,0%,-12%,-1%,5%
CSc1nccc(N/N=C/c2ccccc2)n1,?,2.7µM*,1.6µM*,?,1.4µM*,nt
CC1CCN(S(=O)(=O)c2ccc(C(=O)Nc3ccccc3-c3nc4ccccc4[nH]3)cc2)CC1,-9%,3%,-10%,16µM*,-1%,14%
COc1cc2c(cc1NC(=O)CSc1nnc(Cc3cccs3)n1Cc1ccco1)oc1ccccc12,-8%,-18%,2%,23µM*,0%,10%
Cc1cc(=O)n2nc(-c3ccc(C(F)(F)F)cc3)sc2n1,4µM*,?,?,?,?,11µM*
Cc1ccc(-c2nc3cccnc3s2)cc1NS(C)(=O)=O,?,13µM*,?,?,?,nt
Cc1ccc(S(=O)(=O)N(C)C[C@H]2Oc3ccc(NC(=O)C4CCCCC4)cc3C(=O)N([C@H](C)CO)C[C@H]2C)cc1,5%,nt,nt,4%,nt,nt
c1ccc(-c2nc(NCC3CCCO3)c3oc4ccccc4c3n2)cc1 (configuration not stated),-8%,15µM*,1%,16µM*,-12%,-16%
CN(C(=O)c1ccncc1)c1nnc(-c2cccnc2)s1,?,3%,2%,0%,2%,nt
COc1cccc2sc3ccc(NCc4ccc5c(c4)OCO5)cc3c(=O)c12,4%,?,2%,13%,3%,nt
O=C(c1ccco1)N1CCN(c2ncnc3c2oc2ccccc23)CC1,?,24µM*,-2%,?,2%,4%
c1cc(NNc2cccc(-c3nn[nH]n3)c2)cc(-c2nn[nH]n2)c1,nt,nt,nt,nt,nt,-7%[9.22 µM]
CCCCN1C(=O)C(=O)N(CC(=O)Nc2ccccc2C(C)=O)C1=O,-3%,nt,nt,2%,nt,nt
Cc1ccc(SCC(=O)Nc2nccs2)cc1,?,?,?,?,?,10%
COC(=O)c1ccc(NC(=O)C(=O)N2CCCC2)cc1,?,21µM*,2.8µM*,?,?,?
COc1cc(/C=C2\SC(=O)N(CC(=O)Nc3cccc(C)c3)C2=O)cc([N+](=O)[O-])c1O,3%,?,-8%,11%,2%,-30%
CCc1ccc(OCC(=O)N2CCc3ccccc32)cc1,?,2.7µM*,3.5µM*,?,2.2µM*,nt
CC(C)Cn1c(N)c(C(=O)COC(=O)c2cccc(Cl)c2)c(=O)n(C)c1=O,-8%,4%,0%,21µM*,0%,-26%
Cc1ccc(OCCNS(=O)(=O)c2ccc(Cl)cc2)cc1,0%,nt,-4%,10%,-3%,nt
SMILES,ELG1 genotoxic,FLuc modulator,NPC1 promoter act,ELG1 DNA repair,Rab9 prom act,SMN2 splice up
O=C(Nc1ccnn1C1CCN(Cc2ccccn2)CC1)c1cccc(F)c1,2%,0%,-1%,18%,4%,nt
Cc1cc(C(=O)OCc2nc3ccccc3s2)c(C)o1,nt,19µM*,nt,nt,nt,-2%
COc1ccccc1CCc1nnc(CCC(=O)N(C)Cc2cccc3ncccc23)o1,-4%,-7%,0%,?,-2%,nt
COC(=O)c1ccccc1NC(=O)Nc1ccc2c(c1)OCO2,?,?,21%,?,26%,-15%
C/C(=N\Nc1ccc(F)cc1F)c1cccs1,?,19µM*,6%,?,23%,-3%
CN(C)c1ccc(C(=O)N/N=C/c2ccccn2)cc1,?,13µM*,2.8µM*,?,2.5µM*,nt
CSc1ccccc1NC(=O)COc1ccc(Cl)cc1Cl,5%,?,-1%,?,-1%,nt
CCc1cc2cc(C(=O)N3CCN(Cc4ccccc4)CC3)sc2s1,nt,17µM*,nt,nt,nt,-20%
Oc1ccc(/C=N/N2CCCCC2)cc1O,?,?,-22%,?,-3%[1.84 µM],nt
COC(=O)C1CCN(C(=O)COC(=O)c2cc(-c3ccccc3)nc3ccc(OC)cc23)CC1,-6%,?,-3%,18µM*,-5%,nt
O=C(c1cc(COc2ccc(F)cc2Cl)on1)N1CCSCC1,?,11µM*,2.8µM*,?,4µM*,nt
Cc1cccc(/C=C(\c2nc3ccccc3[nH]2)S(=O)(=O)c2ccccc2)c1,-10%,3%,-13%,12µM*,-16%,-106%
Cc1cc(/C=N\NC(=O)COc2cccc3cccnc23)c(C)n1-c1ccc(Br)cc1,-2%,4.8µM*,-4%,-15%,0%,-45%
Cc1ccc(Nc2nc(N)nc(CSc3nnc(-c4ccncc4)o3)n2)cc1,5%,?,3%,8%,1%,9%
O=C(C1CCCN(S(=O)(=O)c2cccs2)C1)N1CCN(c2ccccc2F)CC1 (configuration not stated),nt,7%,nt,nt,nt,-29%
COc1ccc(C(=O)N2CCc3ccccc32)cc1S(=O)(=O)N1CCOCC1,1%,5%,0%,-1%,-4%,nt
